The values that follow come from PubChem BioAssay (NCATS).

SMILES strings stand for the structures. Results filed as inconclusive are left out. A number with no mark means an inactive call. Active and inactive are the calls of the source. Calls follow the shape of the dose curve; as a rule, active = well fitted curve in the direction sought with a large enough effect; inconclusive = small, poorly fitted or top-dose-only effect, or another doubt; inactive = no such curve, though single readings can be large; an effect the other way counts as inactive or inconclusive.

Test [1] in a line: qHTS assay to identify inhibitors of the type 1 interferon - major histocompatibility complex class I in skeletal muscle: Counter screen cell viability and HiBit confirmation (AID 1347412). As to all read-outs here: nearly all actives have a fitted effect of over 60% in size. As to conditions: iHSKM muscle cells + IFN-b, HiBiT or CellTiter-Glo, 24 h; for activity change, negative = inhibition: at 45.9 µM (top of the series). A digest of the protocol:
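Duplicate plates, pinned identically: one read for HiBiT-tagged endogenous HLA-B luminescence, the other for ATP-content viability via CellTiter Glo. Cells were genome-engineered human myoblasts given 4 ng/ml IFN-b; compounds 12-pt, 1:3 from 46 uM final; 24 hr exposure.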
Background: qHTS replaces the single test concentration by a dilution series.

The next test has as its system astro. The experiment in a line: Drug repurposing screens with cells derived from glioblastoma tumor samples (AID 1345199). Also: nearly all actives have a fitted effect of over 40% in size. As to conditions: viability, ATP luminescence, 48 h; series mostly up to 45.9 µM. The method, boiled down:
(§1)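 Primary testing used CD133+ neurospheres from four GBM patients, seven concentrations, 48 h exposure and ATP-based viability; confirmation added three slower-growing patient lines.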

Assay in test [2]: as above
As to conditions: GBM patient neurospheres viability, ATP luminescence, 48 h. A digest of the protocol: as §1

[3] abbreviates: at 45.9 µM (top of the series), tumour line B.
The mark [4] stands for this setting: at 45.9 µM (top of the series), tumour line D.
[5] abbreviates: at 46 µM (top of the series), tumour line A.
The mark [6] stands for this setting: at 46.1 µM (top of the series), tumour line C.
% is scaled to controls: 0 for no effect and ±100 for the full control effect; potency is read from the fitted curve at half-maximal effect.

For `NC(=O)c1c(OCc2c(F)cc(Br)cc2F)nsc1NC(=O)NCCCCN1CCCC1`, the activity change, negative = inhibition in test [1] (HiBiT) was -22.6%.

As to `CC[C@H]1CN2CCc3cc(OC)c(OC)cc3[C@H]2C[C@@H]1C[C@@H]1NCCc2cc(OC)c(OC)cc21`, the Potency in the test with astro was 0.447 µM (active).

Take `C=C1C(=CC=C2CCC[C@]3(C)[C@@H]([C@H](C)C=C[C@H](C)C(C)C)CC[C@@H]23)C[C@@H](O)C[C@@H]1O`: the Potency with astro is 25.1 µM (active).

On to `CC(C)(C)c1cc(C(C)(C)C)c(NC(=O)c2c[nH]c3ccccc3c2=O)cc1O`, for which the activity change, negative = inhibition was -18% in test [1] (HiBiT) and -12% in test [1] (Viability).

For `Nc1ccn([C@@H]2CS[C@H](CO)O2)c(=O)n1`, the activity, negative = cell killing in test [2] (setting [3]) is -9.03%; in test [2] (setting [4]) it was -12.1%; in test [2] (setting [5]), -14.9%; in test [2] (setting [6]), 6.78%. For the same molecule, in the test with astro, the Potency result was “inactive”.

As to `COc1cc(C(C)C)c2c(c1)S(=O)(=O)N(COc1cc(=O)n3cccc(OCCN4CCCCC4)c3n1)C2=O`, the activity change, negative = inhibition in test [1] (Viability) was -20.7%.

Turning to `CC1(C)O[C@@H]2C[C@@H]3[C@H]4C[C@@H](F)C5=CC(=O)C=C[C@]5(C)[C@@]4(F)[C@@H](O)C[C@]3(C)[C@]2(C(=O)CO)O1`, the activity, negative = cell killing is -7.89% in test [2] (setting [3]), -1.99% in test [2] (setting [4]), -7.12% in test [2] (setting [5]) and 2.95% in test [2] (setting [6]). Also, in the test on astro, the Potency entry is “inactive”.

With `c1cc(-c2cnn3cc(-c4ccc(OCCN5CCCCC5)cc4)cnc23)ccn1`, the Potency in test [1] (HiBiT) was 14 µM (active).

Regarding `CCN1CCN(Cc2ccc(-c3cc4c(N[C@H](C)c5ccccc5)ncnc4[nH]3)cc2)CC1`, in test [1] (HiBiT), the Potency is 19.8 µM (active).

Turning to `CC[C@H](CO)Nc1nc(NCc2ccccc2)c2ncn(C(C)C)c2n1`, in test [1] (HiBiT), the Potency was 17.6 µM (active). The activity change, negative = inhibition in test [1] (Viability) is -8.22%.
